Assay outcomes from PubChem BioAssay.
Only a selection was taken, and hits are over-represented in it overall.
TTR transcr act – activators of transthyretin transcription. actives 1.3% (n = 92,000). AID 1117267. activation, % at 16.7 µM. SH-SY5Y TTR promoter Gaussia luciferase, luminescence; 100% = recombinant luciferase protein wells;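 active means activation above the mean of all tested compounds plus 3 SD, cut at about 9.5% in these data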;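 further: cells exposed to compounds for one day before reading; 0% = median of all test compound wells on the plate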
HuH7 TTR inh – HuH7 TTR transcription inhibition, counter-screen; shares compounds with TTR transcr act; HuH7 TTR promoter-Gaussia luciferase reporter, luminescence; inhibition, % at 16.7 µM; actives 4% (n = 1,100);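 active means average inhibition above the solvent-only control wells' mean plus 3 SD, cut at about 15% in these data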;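 further: 0% = cells with DMSO only and 100% = cells with inhibitor control FD; inhibitors lower well luminescence so higher value means more inhibition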
TTR up confirm – confirmation of human transthyretin transcription activators. SHSY5Y TTR promoter Gaussia luciferase, luminescence; 100% = purified Lucia enzyme wells, no cells. 1,100 tested, under 10 active. activation, % at 16.7 µM. shares compounds with TTR transcr act;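 active means mean activation above a set limit taken from the earlier primary screen, cut at about 11% in these data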;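 further: 0% = DMSO-treated cells and 100% = recombinant Lucia luciferase without cells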
Numbers without * were called inactive.

SMILES	TTR transcr act	others
CC(=O)c1noc(C)c1C(=O)Nc1nccs1	-4
CC(=O)c1sc(-c2ccc(F)cc2)cc1NS(=O)(=O)c1ccc(C)cc1	17*	HuH7 TTR inh=-6;TTR up confirm=0
Cc1ccc(S(=O)(=O)N2c3ccccc3C[C@H]2CC=C(c2ccccc2)c2ccccc2)cc1	1
CCS(=O)(=O)N1Cc2cc(C(=O)NCCOC)nc(-c3cccc(-c4ccncc4)c3)c2[C@H]1CCO	0
Cc1ccc(C(=O)CC2SC(N)=NC2=O)cc1 (configuration not stated)	20*	HuH7 TTR inh=-7;TTR up confirm=3
COCCN1C(=O)CCC1(C)C(=O)NC(C)(C)C (configuration not stated)	0
Cc1nc(NS(=O)(=O)c2ccccc2)sc1C(=O)N/N=C/c1ccccc1	0
CCCCCc1ccc2cc(C#N)ccc2n1	1
CN(C)C=Nc1nonc1-c1ncn[nH]1	0
O=C(Nc1ccccc1)Nc1csc2ccccc12	-1
COC(CNC(=O)[C@H](Cc1ccccc1)NCC(=O)NC1CCCCC1)OC	0
O=C(O)CC1(C(=O)O)CCCC1	-2
CCN(CC)CCNS(=O)(=O)c1ccc2[nH]cc(C(=O)O)c(=O)c2c1	0
CN(C)c1ccc(NC(=O)Cn2ncn3c(cc4ccccc43)c2=O)cc1	-1
Cc1cccc(NS(=O)(=O)c2ccc3c(c2)NC(=O)CC(=O)N3)c1	13*	HuH7 TTR inh=-11;TTR up confirm=-1
COc1ccc(Cn2cc(Cn3c4ccccc4c(=O)n3C(C)C)nn2)cc1	16*	HuH7 TTR inh=-9;TTR up confirm=-1
CCCCNC(=O)C1(C)CCC(=O)N1CC(F)(F)F (configuration not stated)	0
COC(=O)[C@]12C[C@H](CC(=O)NCc3cccc4ccccc34)C(=O)N(Cc3ccc(Cl)cc3Cl)C1=C[C@H](C1CCCC1)O[C@@H]2C	-1
C=CCC(=O)NC1CCCc2c1cnn2-c1cc(F)cc(F)c1 (configuration not stated)	0
COc1ccc(CCNC(=O)c2ccc(-c3ccc([N+](=O)[O-])cc3Cl)o2)cc1OC	-2
CN(CCCn1ccc(N)nc1=O)Cc1ccco1	17*	HuH7 TTR inh=-9;TTR up confirm=0
O=C(O)C1(C(=O)O)CCC2(CCCCC2)CC1	10.0*	HuH7 TTR inh=-13;TTR up confirm=1
N/C(=N\OC(=O)c1ccc(F)cc1)c1ccccc1	0
CCSc1nc2sc3c(c2c(=O)n1-c1ccccc1C)CCN(C)C3	-1
CC(C)n1c(=O)c2ccccc2n1Cc1cn(CCc2c[nH]c3ccccc23)nn1	2
SMILES	TTR transcr act	others
CCCC1CCC2(CC1)CCC2OC(=O)Nc1cc(C)cc(C)c1 (configuration not stated)	3
O=S(=O)(Oc1ccccc1-c1ccccc1)c1ccccc1	-1
Cc1coc2c(C)c3oc(=O)c4c(c3cc12)CCCC4	12*	HuH7 TTR inh=-6;TTR up confirm=0
O=C(CCNC(=O)c1ccc(Cl)cc1)NCCCN1CCOCC1	1
CCCCN(C)C(=O)c1c[nH]c2ccc(S(=O)(=O)N3CCOCC3)cc2c1=O	11*	HuH7 TTR inh=-7;TTR up confirm=1
CC(C)CC(=NNC(=O)c1ccncc1)c1cc(Cl)ccc1O	-2
COc1ccc(CNC(=O)CN(Cc2ccco2)C(=O)CNS(=O)(=O)c2ccccc2)cc1	1
C[C@@H]1CCN(C2CC2)S(=O)(=O)c2ccc(N3CC[C@@H](O)C3)cc2O1	0
O=C(O)Cc1csc2ccccc12	12*	HuH7 TTR inh=-10;TTR up confirm=1
CCOc1ccccc1C(=O)NCC(=O)OCC(=O)N1CCCC1	3
Cc1cc2nc(C)c3c(n2n1)CCC3	0
Cc1cc(C)c2c(=O)[nH]c(SCc3ccccc3C)nc2n1	-1
C#CCN1C(=O)[C@@](O)(c2cccn2C)c2cc(F)ccc21	-1
Cc1cccc(OCC(=O)Nc2ccncc2)c1	-2
CCN1CCCCC(NC(=O)COCc2ccccc2)C1=O (configuration not stated)	-1
Cc1cc(C)n2ncc(C(=O)Nc3ccc4c(c3)CCC4)c2n1	-1
CN(CC(=O)Nc1cccc(F)c1)C(=O)c1ccc(OCC2CCCO2)cc1 (configuration not stated)	0
O=C(c1ccccc1)N(Cc1nc2ccccc2c(=O)[nH]1)C1CCCC1	0
Cc1cc(N2CCOc3ccccc32)nc2ccccc12	0
Fc1ccccc1/C=N/n1c(COc2ccccc2)n[nH]c1=S	1
CC1(C)Cc2c(sc3c2c(=O)n(-c2cccc(Cl)c2)c(=O)n3CC(N)=O)CO1	2
COC(=O)C1=C(CCc2ccccc2)NC(=O)NC1c1ccc([N+](=O)[O-])cc1 (configuration not stated)	-1
